Sampled rows, rich in hits. Any-hit rate of the full collection: about 6.7%.
T cruzi growth-1: inhibitors of T. cruzi proliferation; T. cruzi beta-gal in NIH3T3, GalScreen luminescence, 90 h; inhibition, % at 8.34 µM; hit rate 5.9% among 77,000; AID 624255;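 active = mean inhibition above about 93%, with at least 55% of replicates each passing it, limit read from the data, passing the limit was not always enough; inconclusive = only one of those two conditions holds; inactive = neither condition holds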
Pf Dd2 growth: blocks growth of Plasmodium falciparum Dd2 parasites; P. falciparum Dd2 growth, SYBR Green, 72 h; stronger effect = lower value; activity change, % at 10 µM; hit rate 2.3% among 94,000; in the data active = activity change below about -80%; inconclusive = no clear call, values can overlap the other calls
C diff growth: inhibitors of Clostridium difficile growth; Clostridium difficile clinical isolate growth, OD600, 24 h; stronger effect = lower value; hit rate 0.25% among 86,000; growth activity, negative = inhibition, % at 16 µg/mL (by protocol);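 active = mean growth activity at or below -80% and every replicate also at or below -80%; inconclusive = mean at or below -80% but some replicate above -80%; inactive = mean growth activity above -80%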
T cruzi growth-2: blocks T. cruzi growth in NIH3T3 host cells | shares compounds with T cruzi growth-1 | T. cruzi beta-gal in NIH3T3, GalScreen luminescence, 90 h | inhibition, % at 8.35 µM | hit rate 72% among 5,600;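 active = mean replicate inhibition above about 95% and at least 55% of replicates individually reaching it, limit read from the data; inconclusive = only one of the two criteria is met; inactive = neither criterion is met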
T cruzi growth-3: inhibitors of T. cruzi proliferation | shares compounds with T cruzi growth-1 | T. cruzi beta-gal in NIH3T3, GalScreen luminescence, 90 h | hit rate 21% among 5,600 | inhibition, % at 2.09 µM | AID 651740;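 active = mean inhibition above about 95%, with at least 55% of replicates also reaching it, limit read from the data; inconclusive = meets just one of the two conditions; inactive = meets neither condition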
NIH3T3 tox: cytotoxicity in mouse NIH/3T3 fibroblasts; AID 651742; hit rate 14% among 5,600; cytotoxicity (signal decrease), % at 8.35 µM; NIH/3T3 viability, CellTiter-Glo ATP luminescence, 90 h; shares compounds with T cruzi growth-1;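 active = mean signal decrease across replicates above about 35% based on untreated-well scatter, with enough replicates individually passing, limit read from the data; inconclusive = no rule stated though some were filed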
NIH3T3 tox 2: cytotoxicity in mouse NIH/3T3 fibroblasts; shares compounds with T cruzi growth-1; inhibition, % at 24.9 µM; hit rate 56% among 5,600; NIH/3T3 viability, CellTiter-Glo ATP luminescence, 90 h;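 active = mean loss of cell viability signal at or above a set limit, and enough replicates individually reaching it; inconclusive = meets only the mean limit or only the replicate share; inactive = meets neither condition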
A number is an active result; – = inactive; ? = inconclusive; · = not tested or not shown.

SMILES	T cruzi growth-1	Pf Dd2 growth	C diff growth	T cruzi growth-2	T cruzi growth-3	NIH3T3 tox	NIH3T3 tox 2
Cc1noc(C)c1S(=O)(=O)Nc1ccc2c(c1)C(=O)N([C@H](C)CO)C[C@H](C)[C@@H](CN(C)Cc1ccc(C(F)(F)F)cc1)OCCCC[C@@H](C)O2	96	–	·	106	–	–	–
COc1ccc(NC(=O)Nc2ccc3c(c2)[C@@H]2C[C@H](CC(=O)NCc4ccccn4)O[C@H](CO)[C@@H]2O3)cc1	–	–	–	·	·	·	·
C[C@H]1CN([C@@H](C)CO)C(=O)c2cc(C#Cc3ccccn3)cnc2O[C@H]1CN(C)Cc1cncnc1	–	–	–	·	·	·	·
C[C@@H]1CCCCO[C@H](CN(C)S(=O)(=O)c2ccc(F)cc2)[C@@H](C)CN([C@@H](C)CO)C(=O)c2cc(NS(=O)(=O)c3ccc(Cl)cc3)ccc2O1	97.0	–	–	104.8	111.2	–	–
C[C@@H]1CN([C@H](C)CO)S(=O)(=O)c2ccc(-c3cccc(C(=O)N(C)C)c3)cc2O[C@@H]1CN(C)C(=O)Nc1ccc(F)cc1	–	–	–	·	·	·	·
COc1ccc(S(=O)(=O)Nc2ccc3c(c2)CC(=O)N([C@H](C)CO)C[C@H](C)[C@H](CN(C)S(=O)(=O)c2ccc(Cl)cc2)O3)cc1	–	–	–	·	·	·	·
C[C@H](C(=O)N(C)C[C@H]1OCc2ccccc2-c2c(n(C)c3ccccc23)C(=O)N([C@H](C)CO)C[C@H]1C)c1ccccc1	·	–	–	·	·	·	·
C[C@H]1CN([C@@H](C)CO)C(=O)Cc2cc(NC(=O)Nc3cccc4ccccc34)ccc2O[C@H]1CN(C)C	·	–	–	·	·	·	·
Cc1ccc(S(=O)(=O)Nc2ccc3c(c2)C(=O)N([C@@H](C)CO)C[C@H](C)[C@@H](CN(C)Cc2ccc(-c4ccccc4)cc2)O3)cc1	?	–	–	103	–	–	87
C[C@H]1CN([C@@H](C)CO)C(=O)c2cc(C#Cc3cccnc3)cnc2O[C@H]1CN(C)C(=O)CC1CC1	–	–	–	·	·	·	·
Cc1ccc(S(=O)(=O)N(C)C[C@@H]2OCCCC[C@H](C)Oc3ccc(NC(=O)c4ccccc4)cc3C(=O)N([C@H](C)CO)C[C@H]2C)cc1	101	-81	·	99	–	–	49
COc1cccc(NC(=O)N(C)C[C@@H]2Oc3cc(-c4ccccc4F)ccc3S(=O)(=O)N([C@H](C)CO)C[C@@H]2C)c1	97.8	–	–	111.1	–	–	49.9
C[C@H](CO)N1C[C@H](C)[C@H](CN(C)C(=O)Nc2ccc(C(F)(F)F)cc2)OCCCC[C@H](C)Oc2ccc(NS(=O)(=O)c3ccc(F)cc3)cc2C1=O	–	–	–	·	·	·	·
COc1ccc(S(=O)(=O)Nc2ccc3c(c2)C(=O)N([C@@H](C)CO)C[C@H](C)[C@H](CN(C)Cc2ccc(Cl)c(Cl)c2)OCCCC[C@@H](C)O3)cc1	–	–	·	·	·	·	·
C[C@H](CO)N1C[C@H](C)[C@@H](CN(C)Cc2ccc(C(F)(F)F)cc2)Oc2ccc(NC(=O)C3CC3)cc2CC1=O	102.5	–	–	105.2	99.4	–	–
C[C@@H]1CN([C@H](C)CO)S(=O)(=O)c2ccc(C#Cc3ccccc3F)cc2O[C@H]1CN(C)C(=O)Cc1ccccc1	122	–	–	103	–	–	104
C[C@@H]1CCCCO[C@H](CN(C)Cc2ccc(C(F)(F)F)cc2)[C@H](C)CN([C@H](C)CO)C(=O)c2cc(NC(=O)Nc3ccc4c(c3)OCO4)ccc2O1	–	–	·	·	·	·	·
C[C@@H]1CN([C@H](C)CO)C(=O)c2cc(NC(=O)Nc3ccc(F)cc3)ccc2O[C@H]1CN(C)C(=O)Nc1cccc2ccccc12	·	–	–	·	·	·	·
CCCC#Cc1ccc([C@@H]2[C@H]3CN(CCC)CCCCN3[C@H]2CO)cc1	–	–	–	·	·	·	·
O=C(c1ccc(F)cc1)N1CCCCN2[C@@H](CO)[C@H](c3ccc(C#CC4(O)CCCC4)cc3)[C@@H]2C1	–	–	–	·	·	·	·
COc1cccc(C#Cc2ccc3c(c2)O[C@@H](CN(C)S(=O)(=O)c2ccccc2F)[C@H](C)CN([C@H](C)CO)S3(=O)=O)c1	121	–	–	107	–	–	45
Cc1noc(C)c1S(=O)(=O)Nc1ccc2c(c1)CC(=O)N([C@H](C)CO)C[C@H](C)[C@H](CN(C)Cc1ccc(C(=O)O)cc1)O2	–	–	–	·	·	·	·
C[C@H]1CN([C@@H](C)CO)C(=O)c2cc(/C=C/c3ccccc3)cnc2O[C@H]1CN(C)Cc1ccc2c(c1)OCO2	–	–	–	·	·	·	·
CNC(=O)C[C@H]1CC[C@@H]2[C@H](COc3ccc(NC(=O)c4ccccc4Cl)cc3C(=O)N2C)O1	–	–	–	·	·	·	·
C[C@@H]1CCCCO[C@H](CN(C)Cc2ccc(C(F)(F)F)cc2)[C@H](C)CN([C@H](C)CO)C(=O)c2cc(NC(=O)c3ccncc3)ccc2O1	109	–	–	106	–	–	73
